Source: PubChem BioAssay (NCATS)
Inconclusive results are not listed. Calls of active or inactive are those of the source. Unless noted, calls come from the whole dose curve; as a rule, active = well fitted curve in either direction with a large enough effect (not every such curve was filed as active); inconclusive = small, poorly fitted or top-dose-only effect, or another doubt; inactive = flat fitted curve, though single readings scatter. Residues, ends and D or L forms follow the SMILES beside them.

How the values were obtained:
[1] = target: Lysosomal acid glucosylceramidase (Homo sapiens) (UniProt P04062); assay: Glucocerebrosidase-p2 (AID 348; in the data active = potency below about 10 µM; note: potency is the fitted concentration of half-maximal effect); settings: purified GBA, blue fluorogenic substrate, 40 min
Sequence of Lysosomal acid glucosylceramidase (Homo sapiens) (P04062 whole entry, looked up): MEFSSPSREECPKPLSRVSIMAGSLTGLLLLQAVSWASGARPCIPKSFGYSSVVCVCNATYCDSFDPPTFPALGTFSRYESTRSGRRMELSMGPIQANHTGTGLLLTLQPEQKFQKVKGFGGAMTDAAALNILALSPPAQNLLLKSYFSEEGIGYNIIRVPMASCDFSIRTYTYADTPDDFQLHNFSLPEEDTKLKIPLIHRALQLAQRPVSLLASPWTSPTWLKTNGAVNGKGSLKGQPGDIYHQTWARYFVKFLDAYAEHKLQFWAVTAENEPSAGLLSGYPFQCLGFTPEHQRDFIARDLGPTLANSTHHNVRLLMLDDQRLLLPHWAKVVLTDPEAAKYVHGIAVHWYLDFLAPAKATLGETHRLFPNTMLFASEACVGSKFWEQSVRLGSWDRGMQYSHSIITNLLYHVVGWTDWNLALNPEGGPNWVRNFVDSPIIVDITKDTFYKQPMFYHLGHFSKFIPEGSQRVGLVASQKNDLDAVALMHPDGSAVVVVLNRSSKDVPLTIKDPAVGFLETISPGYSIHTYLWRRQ
How it was run: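 Normal human glucocerebrosidase (0.2 nM) with blue fluorogenic substrate (80 uM final) in citrate/phosphate pH 5.9 with 10mM sodium taurocholate, 0.01% tween-20; 40 min RT, NaOH/glycine stop; fluorescence Ex 365/Em 440; AC50 from a titration from 0.6 nM upwards.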

[2] = AP1 Signaling Pathway (AID 357); settings: ME-180 AP-1-bla reporter, EGF-induced, beta-lactamase ratio, 5 h; at 7.69 µM (top of the series) unless noted;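 note: ME-180 reporter cells stimulated with EGF at its EC50 level; % is set by controls: 0 for no effect and ±100 for the full control effect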
How it was run: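 Cells are seeded overnight, exposed to compound titrations and an EC50 level of EGF for 5 hours at 37 °C, then loaded with CCF4 dye for 2.5 hours. Beta-lactamase activity under the AP-1 element is read as a blue/green ratio.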

[3] = NFAT Signaling Pathway (AID 444); settings: Jurkat NFAT-bla M1, carbachol, beta-lactamase ratio, 5 h; at 7.69 µM (top of the series) unless noted;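 note: carbachol stimulus at about its EC50 of 1 µM final; % is set by controls: 0 for no effect and ±100 for the full control effect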
How it was run: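 Jurkat cells carrying an NFAT-driven β-lactamase reporter and co-transfected muscarinic M1 receptor were treated with compound plus carbachol (1 uM final, an EC50 level) for 5 h at 37 °C. CCF4 loading followed for 1 h at RT; 460/530 nm ratio gave %activity.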

[4] = Stat Signaling Pathway (AID 446); settings: ME-180 (cervical carcinoma) SIE beta-lactamase reporter, IL-6 stimulated, 5 h; at 7.69 µM (top of the series) unless noted;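 note: ME-180 cervical cancer cells given 40 pM IL-6 alongside compound; SIE-controlled beta-lactamase reporter measured as 460/530 nm FRET emission ratio; % is set by controls: 0 for no effect and ±100 for the full control effect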
How it was run: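 Normalization used AC90 stimulation (300 pM IL-6) and AC90 inhibition (125 nM pan-JAK inhibitor at 40 pM IL-6). The underlying signal is SIE-driven beta-lactamase in ME-180 cells after 5 h IL-6 exposure with compound.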

[5] = target: Glucocorticoid receptor (Homo sapiens) (UniProt P04150); assay: GR-GFP Redistribution (AID 450;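 active = compounds whose dose series gives a full or clear partial fitted curve of increased nuclear translocation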; note: potency is the fitted concentration of half-maximal effect); settings: U2OS GR-GFP nuclear translocation, laser cytometry, 2 h
Sequence of Glucocorticoid receptor (Homo sapiens) (P04150 whole entry, looked up, the tested form may be a part): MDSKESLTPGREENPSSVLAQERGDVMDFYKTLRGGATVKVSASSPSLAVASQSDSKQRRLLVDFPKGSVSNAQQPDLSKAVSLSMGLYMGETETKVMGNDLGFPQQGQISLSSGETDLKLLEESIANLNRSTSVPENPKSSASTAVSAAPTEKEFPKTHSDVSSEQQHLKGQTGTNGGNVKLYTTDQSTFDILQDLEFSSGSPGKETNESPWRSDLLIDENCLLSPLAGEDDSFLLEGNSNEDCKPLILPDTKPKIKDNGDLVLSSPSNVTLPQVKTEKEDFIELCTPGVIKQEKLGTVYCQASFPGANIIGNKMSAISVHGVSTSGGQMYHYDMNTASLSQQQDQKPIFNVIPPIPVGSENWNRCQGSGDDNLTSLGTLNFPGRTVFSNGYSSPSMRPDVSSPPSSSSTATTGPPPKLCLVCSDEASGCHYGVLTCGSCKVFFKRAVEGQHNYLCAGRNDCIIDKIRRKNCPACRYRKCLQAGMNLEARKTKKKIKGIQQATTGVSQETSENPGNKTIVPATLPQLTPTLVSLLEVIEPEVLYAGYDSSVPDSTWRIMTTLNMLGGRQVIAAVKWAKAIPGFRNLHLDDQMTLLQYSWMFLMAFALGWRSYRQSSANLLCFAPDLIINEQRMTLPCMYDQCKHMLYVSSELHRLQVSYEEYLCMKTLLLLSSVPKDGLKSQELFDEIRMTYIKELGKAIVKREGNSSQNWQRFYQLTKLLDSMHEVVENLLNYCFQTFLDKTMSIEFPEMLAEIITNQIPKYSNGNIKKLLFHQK

[6] = target: Glucocorticoid receptor (Homo sapiens) (UniProt P04150); assay: GR-EFC Redistribution (AID 451; calls by dose curve; note: potency is the fitted concentration of half-maximal effect); settings: CHO-K1 GR-EFC translocation, beta-gal luminescence, 2 h
How it was run: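 CHO-K1 cells stably expressing nuclear-localized β-gal enzyme acceptor and GR fused C-terminally to the enzyme donor fragment; ligand-driven nuclear translocation restores β-gal by complementation. Compounds titrated up to 46 uM final, 2 h at 37 °C; luminescence read.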

[7] = target: Mitogen-activated protein kinase 10 (Mus musculus) (UniProt Q61831); assay: JNK3 AlphaScreen Assay (AID 530); settings: JNK3 lysate, c-Jun phosphorylation; series mostly up to 11.4 µM;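 note: kinase came from lysate of stimulated human HepG2 cells; signal reports phosphorylation of biotinylated GST-cJun 1-79 at Ser73 with 10 µM ATP; % is set by controls: 0 for no effect and ±100 for the full control effect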
How it was run: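 Phosphorylation of biotinylated GST-cJun(1-79) at Ser73 is measured by AlphaScreen proximity luminescence. Enzyme is JNK3 in HepG2 lysates activated with interleukin-1beta and tumor necrosis factor alpha; ATP is 10 uM final.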

[8] = target: 3',5'-cyclic-AMP phosphodiesterase 4B (Homo sapiens) (UniProt Q07343); assay: qHTS Assay for Inhibitors of PDE-IV (AID 607; active = well fitted activation curve with a large enough effect in the main read-out, with a control signal flat, not every such curve was filed as active; note: % of control where 0% means no effect); settings: HEK293 ACTOne CNG channel cells, membrane potential fluorescence; series mostly up to 22.9 µM
Sequence of 3',5'-cyclic-AMP phosphodiesterase 4B (Homo sapiens) (Q07343 whole entry, looked up): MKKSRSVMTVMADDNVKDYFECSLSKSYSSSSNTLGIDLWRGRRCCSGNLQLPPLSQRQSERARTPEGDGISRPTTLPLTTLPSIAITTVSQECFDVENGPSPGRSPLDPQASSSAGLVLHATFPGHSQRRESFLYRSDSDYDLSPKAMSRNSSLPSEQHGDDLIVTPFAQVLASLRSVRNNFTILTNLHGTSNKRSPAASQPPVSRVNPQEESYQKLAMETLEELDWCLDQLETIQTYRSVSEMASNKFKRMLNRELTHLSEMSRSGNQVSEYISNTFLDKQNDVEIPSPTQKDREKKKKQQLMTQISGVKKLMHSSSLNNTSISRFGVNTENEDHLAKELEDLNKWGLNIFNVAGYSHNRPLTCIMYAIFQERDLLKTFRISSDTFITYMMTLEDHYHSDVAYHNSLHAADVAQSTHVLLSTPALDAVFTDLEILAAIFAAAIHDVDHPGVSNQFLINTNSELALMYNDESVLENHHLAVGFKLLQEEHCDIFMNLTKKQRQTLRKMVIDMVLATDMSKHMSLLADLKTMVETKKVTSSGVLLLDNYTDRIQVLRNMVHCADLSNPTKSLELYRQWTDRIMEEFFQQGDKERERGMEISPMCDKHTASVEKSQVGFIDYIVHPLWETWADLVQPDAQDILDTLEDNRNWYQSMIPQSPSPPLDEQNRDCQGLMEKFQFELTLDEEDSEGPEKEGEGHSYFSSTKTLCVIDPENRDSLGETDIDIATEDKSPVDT
How it was run: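 HEK293 ACTOne cells with CNG channel (1000/well), endogenous PDE4; membrane potential dye, compounds up to 22.9 uM final. Fluorescence Ex 535/Em 590; RO 20-1724 (100 uM final) as reference.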

COc1cc(CN2CCCCC2)cc2cc(C(=O)O)c(=O)oc12
inactive: Potency [1] > 11.4 µM | activity change, negative = inhibition [2] 17.3% | activity change, negative = inhibition [3] 15.7% | activity, negative = inhibition [4] -2.43% | Potency [5] > 46 µM | Potency [6] > 9.22 µM | Potency [7] | Potency [8]

O=C1C2[C@@H](c3ccccc3)N[C@@H](c3ccccc3)C1[C@H](c1ccccc1)N[C@H]2c1ccccc1
inactive: Potency [1] > 11.4 µM | activity change, negative = inhibition [2] -5.02% | activity change, negative = inhibition [3] 3.11% | activity, negative = inhibition [4] 1.27% | Potency [5] > 46 µM | Potency [6] > 9.22 µM | Potency [7] | Potency [8]

CN(C)CCCSc1nc2ccccc2[nH]1
inactive: Potency [1] > 11.4 µM | activity change, negative = inhibition [2] -0.00775% | activity change, negative = inhibition [3] -10.2% | activity, negative = inhibition [4] 3.11% | Potency [5] > 46 µM | Potency [6] > 9.22 µM | Potency [7] | Potency [8]

Cc1cc(=O)[nH]c(/N=C(\N)Nc2ccc(Cl)cc2)n1
inactive: Potency [1] > 11.4 µM | activity change, negative = inhibition [2] -8.26% | activity change, negative = inhibition [3] -9.44% | activity, negative = inhibition [4] -3.21% | Potency [5] > 46 µM | Potency [6] > 9.22 µM | Potency [7] | Potency [8]

Cc1cc(O)c(C(C)C)cc1CN1CCCCC1
inactive: Potency [1] > 11.4 µM | activity change, negative = inhibition [2] 10.4% | activity change, negative = inhibition [3] -29.6% | activity, negative = inhibition [4] 5.31% | Potency [5] > 46 µM | Potency [6] > 9.22 µM | Potency [7] | Potency [8]

COCCn1c(=O)c(-c2cc(F)cc(F)c2)nc2cnc(Oc3ccc(OC)cc3)nc21
inactive: Potency [1] > 11.4 µM | activity change, negative = inhibition [2] -11.1% | activity change, negative = inhibition [3] 0.515% | activity, negative = inhibition [4] -2.08% | Potency [5] > 9.22 µM | Potency [6] > 46 µM | Potency [7] | Potency [8]

O=C(CSC1=NCCN1)c1ccccc1
inactive: Potency [1] > 11.4 µM | activity change, negative = inhibition [2] -0.79% | activity change, negative = inhibition [3] -8.06% | activity, negative = inhibition [4] -8.19% | Potency [5] > 46 µM | Potency [6] > 9.22 µM | Potency [7] | Potency [8]

O=[N+]([O-])c1ccc2c(c1)c(S(=O)(=O)O)cc1nonc12
inactive: Potency [1] > 11.4 µM | activity change, negative = inhibition [2] -3.17% | activity change, negative = inhibition [3] 6.23% | activity, negative = inhibition [4] 19.1% | Potency [5] > 46 µM | Potency [6] > 9.22 µM | Potency [7] | Potency [8]

NC1(C(=O)OCc2ccccc2)CCCC1
inactive: Potency [1] > 11.4 µM | activity change, negative = inhibition [2] 8.77% | activity change, negative = inhibition [3] -4.79% | activity, negative = inhibition [4] 3.45% | Potency [5] > 46 µM | Potency [6] > 9.22 µM | Potency [7] | Potency [8]

O=C(O)c1ccc(C(=O)O)c(C(=O)Nc2ccc3c(c2)Cc2ccccc2-3)c1
inactive: Potency [1] > 11.4 µM | activity change, negative = inhibition [2] 5.18% | activity change, negative = inhibition [3] 4.14% | activity, negative = inhibition [4] -0.756% | Potency [5] > 46 µM | Potency [6] > 9.22 µM | Potency [7] | Potency [8]

Cc1cccc2cc3ccc4ccccc4c3cc12
inactive: Potency [1] > 11.4 µM | activity change, negative = inhibition [2] -0.591% | activity change, negative = inhibition [3] -3.47% | activity, negative = inhibition [4] 19.6% | Potency [5] > 46 µM | Potency [6] > 9.22 µM | Potency [7] | Potency [8]

CC(C)[C@@H](C(=O)O)N1C(=O)c2ccccc2C1=O
inactive: Potency [1] > 11.4 µM | activity change, negative = inhibition [2] -2.02% | activity change, negative = inhibition [3] -8.21% | activity, negative = inhibition [4] 2.83% | Potency [5] > 46 µM | Potency [6] > 9.22 µM | Potency [7] | Potency [8]

NS(=O)(=O)c1ccc(NCc2cnc3ccccc3c2)cc1
inactive: Potency [1] > 11.4 µM | activity change, negative = inhibition [2] -2.59% | activity change, negative = inhibition [3] 13.4% | activity, negative = inhibition [4] 0.424% | Potency [5] > 46 µM | Potency [6] > 9.22 µM | Potency [7] | Potency [8]

CC(C)Cn1cnc2c(SCc3ccccn3)nc(N)nc21
inactive: Potency [1] > 11.4 µM | activity change, negative = inhibition [2] -13.7% | activity change, negative = inhibition [3] 8.93% | activity, negative = inhibition [4] -1.91% | Potency [5] > 46 µM | Potency [6] > 9.22 µM | Potency [7] | Potency [8]

O=c1ccc(-c2ccccc2)n[nH]1
inactive: Potency [1] > 11.4 µM | activity change, negative = inhibition [2] 1.12% | activity change, negative = inhibition [3] -2.18% | activity, negative = inhibition [4] -3.27% | Potency [5] > 46 µM | Potency [6] > 9.22 µM | Potency [7] | Potency [8]

Cc1ccc(CCCC(=O)O)cc1C
inactive: Potency [1] > 11.4 µM | activity change, negative = inhibition [2] 2.32% | activity change, negative = inhibition [3] 9.24% | activity, negative = inhibition [4] 3.42% | Potency [5] > 46 µM | Potency [6] > 9.22 µM | Potency [7] | Potency [8]

c1ccc(CN2CCC3(CC2)SSC2(CCN(Cc4ccccc4)CC2)SS3)cc1
inactive: Potency [1] > 11.4 µM | activity change, negative = inhibition [2] 3.33% | activity change, negative = inhibition [3] 3.92% | activity, negative = inhibition [4] -1.41% | Potency [5] > 46 µM | Potency [6] > 9.22 µM | Potency [7] | Potency [8]

CN(C)Cc1nsc(N(C)C)n1
inactive: Potency [1] > 11.4 µM | activity change, negative = inhibition [2] 6.96% | activity change, negative = inhibition [3] 0.0247% | activity, negative = inhibition [4] 11.1% | Potency [5] > 46 µM | Potency [6] > 9.22 µM | Potency [7] | Potency [8]

S=C1NCN2CCN(CC2)CNC(=S)C(=S)NCN2CCN(CC2)CNC1=S
inactive: Potency [1] > 11.4 µM | activity change, negative = inhibition [2] 3.32% | activity change, negative = inhibition [3] -3.6% | activity, negative = inhibition [4] 3.07% | Potency [5] > 46 µM | Potency [6] > 9.22 µM | Potency [7] | Potency [8]

C[N+](C)(N)Cc1nc(-c2ccc(Cl)cc2)no1
inactive: Potency [1] > 11.4 µM | activity change, negative = inhibition [2] 3.76% | activity change, negative = inhibition [3] -6.01% | activity, negative = inhibition [4] 4.26% | Potency [5] > 46 µM | Potency [6] > 9.22 µM | Potency [7] | Potency [8]

[N-]=[N+]=N[C@@H]1[C@H](O)[C@H](CO)O[C@@H]1n1cnc2c(N)ncnc21
inactive: Potency [1] > 11.4 µM | activity change, negative = inhibition [2] -7.07% | activity change, negative = inhibition [3] 9.28% | activity, negative = inhibition [4] -12.3% | Potency [5] > 46 µM | Potency [6] > 9.22 µM | Potency [7] | Potency [8]

COC(=O)c1cc(-c2ccc3ccccc3c2)[nH]c(=O)c1C#N
inactive: Potency [1] > 11.4 µM | activity change, negative = inhibition [2] -3.94% | activity change, negative = inhibition [3] 1.77% | activity, negative = inhibition [4] -1.42% | Potency [5] > 46 µM | Potency [6] > 9.22 µM | Potency [7] | Potency [8]

OC[C@@H](O)[C@@H](O)[C@@H](O)[C@@H](O)c1nc2ccc(Cl)cc2[nH]1
inactive: Potency [1] > 11.4 µM | activity change, negative = inhibition [2] 4.42% | activity change, negative = inhibition [3] 10.1% | activity, negative = inhibition [4] -0.802% | Potency [5] > 46 µM | Potency [6] > 9.22 µM | Potency [7] | Potency [8]

COc1cccc(CSCC(=O)O)c1
inactive: Potency [1] > 11.4 µM | activity change, negative = inhibition [2] -5.92% | activity change, negative = inhibition [3] 6.63% | activity, negative = inhibition [4] 6.95% | Potency [5] > 46 µM | Potency [6] > 9.22 µM | Potency [7] | Potency [8]

C[C@@H](NC(=O)C1(N)CCCC1)C(=O)O (HELM PEPTIDE1{[NC1(C(=O)[*:2])CCCC1].[dA]}$$$$V2.0)
inactive: Potency [1] > 11.4 µM | activity change, negative = inhibition [2] 5.64% | activity change, negative = inhibition [3] 15.7% | activity, negative = inhibition [4] 6.26% | Potency [5] > 46 µM | Potency [6] > 9.22 µM | Potency [7] | Potency [8]

C[N@@+]1(CC[N@@+]2(C)CCC[C@H]2c2cccnc2)CCC[C@@H]1c1cccnc1
inactive: Potency [1] > 11.4 µM | activity change, negative = inhibition [2] 28.9% | activity change, negative = inhibition [3] -16.4% | activity, negative = inhibition [4] -5.44% | Potency [5] > 46 µM | Potency [6] > 9.22 µM | Potency [7] | Potency [8]

C[C@H](CC(=O)O)C(C(=O)O)C(=O)O
inactive: Potency [1] > 11.4 µM | activity change, negative = inhibition [2] -3.69% | activity change, negative = inhibition [3] -5.24% | activity, negative = inhibition [4] -3.1% | Potency [5] > 46 µM | Potency [6] > 9.22 µM | Potency [7] | Potency [8]

CC(=O)[C@H]1CC[C@@H]2[C@]1(C)CC=C1[C@]23C=C[C@]2(C[C@H](O)CC[C@@]12C)[C@H](C(=O)O)[C@@H]3C(=O)O
inactive: Potency [1] > 11.4 µM | activity change, negative = inhibition [2] -6.74% | activity change, negative = inhibition [3] 13% | activity, negative = inhibition [4] 3.06% | Potency [5] > 46 µM | Potency [6] > 9.22 µM | Potency [7] | Potency [8]
